Laboratory results as given in PubChem BioAssay (NCATS).
“And” between values parts separate entries of the source, which are not always exact repeats. Identical values can stand only once. Results filed as inconclusive are left out. The source made the active and inactive calls. Unless noted, calls follow the shape of the dose curve; as a rule, active = well fitted curve in the direction sought with a large enough effect; inconclusive = small, poorly fitted or top-dose-only effect, or another doubt; inactive = no such curve, though single readings can be large; an effect the other way counts as inactive or inconclusive.

Tests used:
[1] = molecular target: Calcium and integrin-binding protein 1 (Homo sapiens) (UniProt Q99828); assay: Primary qHTS for Identification of Calcium Integrin Binding Protein 1 (CIB1) Competitor (AID 1508620); conditions: CIB1-GST / FITC-alphaIIb peptide fluorescence polarization; series mostly up to 114 µM;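 also: GST tagged CIB1 binding a fluorescein labelled alphaIIb integrin peptide tracer; top concentration of the series differs between compounds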
Method in brief: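 Fluorescence polarization competition: CIB1-GST (1 uM final) preincubated with compound 15 min at room temperature, then FITC-labeled alphaIIb peptide (100 nM final) added for another 15 min. Polarization read at Ex 480/Em 540.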

[2] = molecular target: Cytochrome P450 2C9 (Homo sapiens) (UniProt P11712); assay: Cytochrome P450 family 2 subfamily C member 9 (CYP2C9) small molecule antagonists: luciferase biochemical (cell-free) qHTS assay (AID 1645842; active = well fitted curve in the direction sought with a large enough effect in the repeat runs; an effect the other way counts as inactive or inconclusive; also: nearly all actives have a fitted effect of over 55% in size; also: potency is read from the fitted curve at half-maximal effect); conditions: P450-Glo CYP2C9 enzyme assay, luciferin luminescence; series mostly up to 57.4 µM
Method in brief: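 P450-Glo CYP2C9 system: proluciferin substrate with enzyme in mix containing 0.4% BSA, 10 min at room temperature, then NADPH regeneration solution added and incubated 1 h at 37C. Detection reagent stopped reaction; luminescence read after 20 min as RLU.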

[3] = Primary qHTS for inhibitors of nuclear receptor binding SET domain protein 2 (NSD2) in an isogenic RCH-ACV NSD2 p.E1099K mutant (9B) (AID 1645876); conditions: RCH-ACV NSD2 E1099K (9B) viability, CellTiter-Glo, 72 h; series mostly up to 44.9 µM; also: nearly all actives have a fitted effect of over 70% in size; also: potency is read from the fitted curve at half-maximal effect
[4] = Primary qHTS for inhibitors of nuclear receptor binding SET domain protein 2 (NSD2) in an RCH-ACV wild type WT cells (2C) (AID 1645877); conditions: RCH-ACV (leukaemia line) NSD2 WT (2C) viability, CellTiter-Glo, 72 h; series mostly up to 44.9 µM; also: nearly all actives have a fitted effect of over 70% in size; also: potency is read from the fitted curve at half-maximal effect

Chain of Cytochrome P450 2C9 (Homo sapiens) (P11712 whole entry, looked up): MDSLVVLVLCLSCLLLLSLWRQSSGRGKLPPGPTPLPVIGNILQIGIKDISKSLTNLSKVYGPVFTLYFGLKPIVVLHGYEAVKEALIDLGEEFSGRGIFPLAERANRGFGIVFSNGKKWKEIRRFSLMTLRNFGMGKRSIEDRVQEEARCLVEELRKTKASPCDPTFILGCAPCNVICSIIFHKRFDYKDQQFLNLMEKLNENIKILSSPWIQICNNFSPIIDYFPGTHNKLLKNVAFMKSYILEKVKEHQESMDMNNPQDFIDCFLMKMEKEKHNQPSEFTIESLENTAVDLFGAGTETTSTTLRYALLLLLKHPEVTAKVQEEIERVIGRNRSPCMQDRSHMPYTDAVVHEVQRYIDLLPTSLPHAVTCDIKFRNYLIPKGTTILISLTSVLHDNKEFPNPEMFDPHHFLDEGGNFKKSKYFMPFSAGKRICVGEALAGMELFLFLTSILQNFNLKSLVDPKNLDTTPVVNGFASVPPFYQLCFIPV
Chain of Calcium and integrin-binding protein 1 (Homo sapiens) (Q99828 whole entry, looked up): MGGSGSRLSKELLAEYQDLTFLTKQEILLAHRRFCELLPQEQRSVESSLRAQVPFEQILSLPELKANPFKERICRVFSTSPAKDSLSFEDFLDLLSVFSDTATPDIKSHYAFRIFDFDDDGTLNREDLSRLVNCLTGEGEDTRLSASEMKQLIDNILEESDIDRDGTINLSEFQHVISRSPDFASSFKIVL

Structure (SMILES) | Potency [1] | Potency [2] | Potency [3] | Potency [4]
CC(C)CCNC(=O)c1ccc2c(c1)nc(Nc1n[nH]c3ccc(-c4ccccc4OC(F)(F)F)cc13)n2C1CCC(O)CC1 (centres undefined) | inactive | 9.52 µM (active) | 10.3 µM (active) | 14.5 µM (active)
Cc1cc(C(C)Nc2ccccc2C(=O)O)c2nc(N3CCOCC3)cc(=O)n2c1 (centres undefined) | inactive | 8.49 µM (active) | 0.409 µM (active) | 0.728 µM (active)
CC1(C(=O)Nc2ccc(F)nc2)CCCN1c1nc(Nc2cc(C3CC3)[nH]n2)c2cccn2n1 (centres undefined) | inactive | 10.7 µM (active) | 1.29 µM (active) | 0.649 µM (active)
O=S(=O)(Nc1ccccc1N1CCCCC1)c1ccc(Cl)s1 | inactive | 5.35 µM (active) | inactive | inactive
Cn1ncc(Cl)c1-c1cc(C(=O)N[C@H](CN)Cc2ccc(F)c(F)c2)sc1Cl | inactive | 13.5 µM (active) | 1.63 µM (active) and 1.05 µM (active) | 2.05 µM (active) and 1.05 µM (active)
COc1cc(NC(=O)c2cccc(-n3cc(NC(=O)Nc4cccc(C)c4)cn3)c2)cc(OC)c1OC | inactive | 2.68 µM (active) | 8.17 µM (active) | 9.16 µM (active)
O=C(N[C@H]1CCC[C@H](CO)C1)C1CCN(c2nc3cc(Cl)c(-c4ccc(Cl)cc4)cc3o2)CC1 | inactive | inactive | 20.5 µM (active) | 16.3 µM (active)
C[C@H](Nc1cc2c(-c3ccc4c(c3)OCO4)noc2cn1)c1ccccc1 | inactive | 1.69 µM (active) | inactive | inactive
Cc1cc(OCCCS(C)(=O)=O)cc(C)c1-c1cccc(COc2ccc3c(c2)OCC3CC(=O)O)c1 (centres undefined) | inactive | inactive | inactive | inactive
CN(C)C(=O)C(=O)c1cn(C)c2cc(Cl)c(C(=O)N3CCC(Cc4ccc(F)cc4)CC3)cc12 | inactive | inactive | 23 µM (active) | 23 µM (active)
CCN(CC)C(=O)c1ccc(Nc2nc(OCC3CCCCC3)c3[nH]cnc3n2)cc1 | inactive | 10.7 µM (active) | 3.65 µM (active) | 1.83 µM (active)
COc1cc2c(cc1NS(=O)(=O)c1ccc(Br)cc1C)n(C)c(=O)n2C | inactive | 1.69 µM (active) | 7.28 µM (active) | 7.28 µM (active)
O=C(NCc1nc2ccccc2c(=O)n1-c1ccc(F)cc1)Nc1ccc(Cl)c(C(F)(F)F)c1 | inactive | 10.7 µM (active) | 25.8 µM (active) | 23 µM (active)
CCCCc1c(-c2ccc(OC)cc2)[nH]c2nccnc12 | inactive | inactive | 3.65 µM (active) | 
O=C(Nc1ccc2[nH]nc(-c3ccncc3)c2c1)[C@@H]1CCN(CC(=O)N2CCN(c3ccc(-c4ncccn4)cc3)CC2)C1 | inactive | 6.74 µM (active) and 1.69 µM (active) | 9.16 µM (active) and 14.8 µM (active) | 10.3 µM (active) and 11.8 µM (active)
CCOC(=O)c1cnc2ccc(-c3cncc(NS(=O)(=O)c4ccccc4)c3)cn12 | inactive | 0.134 µM (active) | 0.29 µM (active) | 0.258 µM (active)
Cc1cccc(N2CCN(C(=O)c3cc(S(=O)(=O)N(C)C)ccc3N3CCCC3)CC2)c1C | inactive | 13.5 µM (active) | inactive | inactive
O=C1NC(=O)C(c2cnc3ccccn23)=C1c1cn2c3c(cc(F)cc13)CN(C(=O)N1CCCCC1)CC2 | inactive | 12 µM (active) | 5.2 nM (active) and 9.3 nM (active) | 5.2 nM (active) and 10.5 nM (active)
COc1ccc(C2(CNC(=O)c3ccc(NC(=O)c4ccco4)cc3)CCOCC2)cc1 | inactive | inactive | inactive | inactive
Cc1ccc(O)cc1Nc1ccnc(Nc2cccc(C(N)=O)c2)n1 | inactive | 1.9 µM (active) | 4.59 µM (active) | 4.09 µM (active)
CCN(CC)C(=O)C(c1ccccc1)N1CCN(c2ccc(NC(=O)c3ccccc3-c3cccnc3)cc2F)CC1 (centres undefined) | inactive | 9.52 µM (active) | inactive | inactive
COc1ccc(N(C(=O)Nc2c(C)cccc2C)c2cc(Nc3ccc(N4CCN(C)CC4)cc3)ncn2)c(OC)c1 | inactive | 13.5 µM (active) | 10.3 µM (active) | 
O=C(Nc1ccc(-n2nc(C(F)(F)F)cc2C(F)(F)F)cc1)c1ccncc1F | inactive | 26.8 µM (active) | 20.5 µM (active) | 
